High-throughput results as filed in PubChem.
An excerpt weighted towards active compounds, which were near 8.6% of everything screened.
MARV entry inh: Marburg virus entry inhibition; Marburg virus pseudotype entry/binding inhibition, cell-based; Potency, µM (titrated, usually from 49.2 µM), usual class: inhibitors; actives 6.5% (n = 18,000); AID 720532
Lassa entry: Lassa virus entry inhibition. Potency, µM (highest dose often 49.2 µM), usual class: inhibitors. actives 4.1% (n = 18,000). Lassa virus pseudotyped entry inhibition, cell-based qHTS
Numbers stand for hits; 0 = inactive; ? = inconclusive; - = no result shown; ! = repeats disagree; [ ] = remark or other dose. Calls follow the shape of the full dose curve; tested in HEK293 cells.

SMILES	MARV entry inh	Lassa entry
COC(=O)/C(Cc1cc(Br)c(OC)c(Br)c1O)=N/O	0	0
CN(C)Cc1ccccc1-c1ccc2ncnc(NCc3cccs3)c2c1	8.9µM	0
C[C@H](NC(=O)Cc1cc(F)cc(F)c1)C(=O)N[C@@H](C(=O)OC(C)(C)C)c1ccccc1	?	0
CCOC(=S)SSC(=S)OCC	0	0
COC(=O)CN1CN(c2ccccc2)C2(CCN(Cc3ccc4ccccc4c3)CC2)C1=O	?	0
COC1=CC(=O)C(C(=O)c2ccccc2)=CC1=O	0	0
C#CCN1CC(=O)N(COC(=O)C2C(C=C(C)C)C2(C)C)C1=O (stereo not drawn)	0	0
COc1ccc2c(c1)CCc1cnc(-n3ncc(C(=O)NCCCN4CCOCC4)c3C)nc1-2	?	0
CCOC(=O)C1=C(C)c2ccccc2N(S(=O)(=O)C(F)(F)F)C1C(=O)OCC (stereo not drawn)	0	0
c1ccc(-c2csc(-c3nc4ccccc4[nH]3)n2)cc1	0	?
COCC(C)NCc1cc2ccc(OC)cc2nc1N1CCN(c2ccc(F)cc2)CC1 (stereo not drawn)	11µM	?
Cn1cc(C=C2C(=O)Nc3cccnc32)c2ccccc21	0	0
CC1=CC(=C(c2ccc(N)cc2)c2ccc(N)cc2)C=CC1=N	?	7.9µM
Fc1ccc(-c2c(-c3ccncc3)nc3n2CCS3)cc1	?	0
COc1cccc(C(=O)N(Cc2cc3ccc(C)cc3nc2N(C)C)C2CC2)c1OC	4µM	5µM
COCOCCn1cc(CN2CCS(=O)(=O)N(Cc3ccc(-c4ccc(F)cc4)cc3)C(C)C2=O)nn1 (stereo not drawn)	0	0
OC1C=C2CCN3Cc4cc5c(cc4C(C1O)C23)OCO5 (stereo not drawn)	13µM	0
COc1cc(NS(C)(=O)=O)ccc1Nc1c2ccccc2nc2ccccc12	?	3.2µM
O=C(OCC1(COC(=O)c2cccnc2)CCCC(COC(=O)c2cccnc2)(COC(=O)c2cccnc2)C1O)c1cccnc1	0	0
C=CCC1=C(C)C(OC(=O)C2C(C=C(C)C)C2(C)C)CC1=O (stereo not drawn)	?	28µM
CCOC(=O)CN1C(=O)N(CC)C(C)=C(C(=O)OC)C1c1ccccc1 (stereo not drawn)	?	0[8.59 µM]
CCCCCCCCCCOCC(O)CN (stereo not drawn)	?	31.6µM
CC(C)OC(=O)c1cc2c(OCC(O)CNC(C)(C)C)cccc2[nH]1 (stereo not drawn)	35.5µM	0
CCN(CC)CCOC(=O)C(c1ccccc1)C1CCCCC1 (stereo not drawn)	?	0
CC(C)[C@@H]1NC(=O)[C@@H](Cc2ccccc2)NC(=O)[C@H](CC(=O)O)NC(=O)CNC(=O)[C@H](CCCN=C(N)N)NC1=O	0	0
CCCCCCCCCCCCCCOS(=O)(=O)O	0	0
COc1cc2c(Nc3ccc(Br)cc3F)ncnc2cc1OCC1CCN(C)CC1	7.1µM	22µM
Cc1ccc(NC(=O)c2ccnc(N3CCCC3)c2)cc1-c1ccc(C(=O)NCC2CC2)cc1	0	-
COc1cc(=O)n2c(c1C(=O)N(C)Cc1nonc1C)CCN(Cc1c(F)cccc1F)CC2	0	11µM
COc1cc2ncn(-c3cc(OCc4ccccc4S(C)(=O)=O)c(C#N)s3)c2cc1OC	?	0
